Reference: PubChem BioAssay
A number with no mark means an inactive call. For part of these data: Results with a measured potency or affinity are listed apart. The source made the active and inactive calls. Unless noted, no rule for the calls is given here.

Key:
[1] = antimalarial activity against Dd2 strain (AID 2302;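 active = growth inhibition above 50% at the single 2 µM test dose, taken to imply half-maximal potency below 2 µM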;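 also: 0% = DMSO untreated growth and 100% = chloroquine plus artemisinin killed control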); conditions: P. falciparum Dd2 in RBCs, LDH growth readout, 72 h; at 2 µM; stronger effect = higher value
[2] = HepG2 cytotoxicity, primary screen, cytotoxicity control for P. falciparum antimalarial project, cell-based, ATP luminescence (AID 2303;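 active = inhibition above 50%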;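 also: 0% = DMSO wells and 100% = digitonin-killed cells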); conditions: HepG2 viability, 24-48 h, at 10 µM, stronger effect = higher value
[3] = target: L-lactate dehydrogenase (Plasmodium falciparum (isolate CDC / Honduras)) (UniProt Q27743); test: PfLDH activity inhibition – cell lysate, 3D7 strain, counter-screen for P. falciparum growth inhibition project (AID 2304);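 also: 0% = vehicle and 100% = reference inhibitor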; conditions: P. falciparum 3D7 crude extract, LDH APAD/NBT absorbance; at 2 µM; stronger effect = higher value
[4] = inhibition of 3D7 malaria parasite growth – strain 3D7 (AID 2306);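 also: 0% = DMSO wells and 100% = chloroquine plus artemisinin control wells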; conditions: P. falciparum 3D7 erythrocytic growth, LDH absorbance, 72 h; at 2 µM; stronger effect = higher value
[5] = target: Calcium-dependent protein kinase 1 (Plasmodium falciparum (isolate 3D7)) (UniProt P62344); test: PfCDPK1 kinase inhibitors, biochemical, TCAMS library (AID 1159585; cut-off not given, nearly all actives have IC50 up to about 0.98 µM;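 also: inhibitors leave more ATP so luminescence rises with inhibition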); conditions: recombinant PfCDPK1, Kinase-Glo ATP depletion luminescence
[6] = target: Plasmodium falciparum protein kinase 6 (PK6, PF3D7_1337100) (UniProt Q8IDW1); test: PfPK6 kinase inhibitors, biochemical, TCAMS library (AID 1159586); conditions: recombinant PfPK6, Kinase-Glo ATP depletion luminescence
[7] = target: Protein kinase 7 (PK7), Plasmodium falciparum 3D7 (PF3D7_0213400) (UniProt Q7YTF7); test: inhibition of Plasmodium PK7 catalytic activity – biochemical, TCAMS antimalarial set, Kinase-Glo luminescence (AID 1159587); conditions: recombinant PfPK7, Kinase-Glo ATP depletion luminescence
[8] = target: Calcium-dependent protein kinase 4 (Plasmodium falciparum (isolate 3D7)) (UniProt Q8IBS5); test: PfCDPK4 kinase inhibitors, biochemical, TCAMS library (AID 1159588; cut-off not given, nearly all actives have IC50 up to about 0.91 µM); conditions: recombinant PfCDPK4, Kinase-Glo ATP depletion luminescence
Calcium-dependent protein kinase 4 (Plasmodium falciparum (isolate 3D7)), sequence (Q8IBS5 whole entry, looked up): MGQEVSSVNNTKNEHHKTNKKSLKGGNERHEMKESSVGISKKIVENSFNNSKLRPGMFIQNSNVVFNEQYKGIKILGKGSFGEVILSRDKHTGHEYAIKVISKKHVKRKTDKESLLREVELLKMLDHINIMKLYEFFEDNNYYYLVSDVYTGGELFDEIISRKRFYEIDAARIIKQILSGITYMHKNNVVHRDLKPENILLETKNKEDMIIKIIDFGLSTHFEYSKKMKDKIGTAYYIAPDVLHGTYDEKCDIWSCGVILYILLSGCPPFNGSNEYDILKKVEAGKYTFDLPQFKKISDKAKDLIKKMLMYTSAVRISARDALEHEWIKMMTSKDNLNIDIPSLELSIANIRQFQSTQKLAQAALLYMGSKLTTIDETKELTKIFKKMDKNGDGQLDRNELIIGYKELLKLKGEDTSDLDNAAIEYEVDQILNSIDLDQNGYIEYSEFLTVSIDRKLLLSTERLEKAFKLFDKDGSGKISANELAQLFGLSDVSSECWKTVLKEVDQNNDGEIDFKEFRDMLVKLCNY

Protein kinase 7 (PK7), Plasmodium falciparum 3D7 (PF3D7_0213400), sequence (Q7YTF7 1-343): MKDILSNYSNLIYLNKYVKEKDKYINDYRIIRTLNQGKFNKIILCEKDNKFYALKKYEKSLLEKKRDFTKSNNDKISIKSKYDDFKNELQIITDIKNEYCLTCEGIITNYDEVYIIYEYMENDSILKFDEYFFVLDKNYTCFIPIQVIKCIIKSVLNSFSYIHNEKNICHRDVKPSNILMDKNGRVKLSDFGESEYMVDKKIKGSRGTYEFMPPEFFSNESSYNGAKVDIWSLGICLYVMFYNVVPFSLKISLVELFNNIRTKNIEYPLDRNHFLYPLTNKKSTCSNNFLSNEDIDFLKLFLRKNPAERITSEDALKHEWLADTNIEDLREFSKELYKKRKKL
Plasmodium falciparum protein kinase 6 (PK6, PF3D7_1337100), sequence (Q8IDW1 1-305): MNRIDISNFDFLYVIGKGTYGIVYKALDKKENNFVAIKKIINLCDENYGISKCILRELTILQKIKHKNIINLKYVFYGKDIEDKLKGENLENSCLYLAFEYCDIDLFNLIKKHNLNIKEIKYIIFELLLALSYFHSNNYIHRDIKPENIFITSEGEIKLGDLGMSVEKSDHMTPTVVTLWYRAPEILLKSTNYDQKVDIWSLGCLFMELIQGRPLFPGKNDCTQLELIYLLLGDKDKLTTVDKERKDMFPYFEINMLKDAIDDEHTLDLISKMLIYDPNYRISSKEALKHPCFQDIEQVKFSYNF
L-lactate dehydrogenase (Plasmodium falciparum (isolate CDC / Honduras)), sequence (Q27743 whole entry, looked up): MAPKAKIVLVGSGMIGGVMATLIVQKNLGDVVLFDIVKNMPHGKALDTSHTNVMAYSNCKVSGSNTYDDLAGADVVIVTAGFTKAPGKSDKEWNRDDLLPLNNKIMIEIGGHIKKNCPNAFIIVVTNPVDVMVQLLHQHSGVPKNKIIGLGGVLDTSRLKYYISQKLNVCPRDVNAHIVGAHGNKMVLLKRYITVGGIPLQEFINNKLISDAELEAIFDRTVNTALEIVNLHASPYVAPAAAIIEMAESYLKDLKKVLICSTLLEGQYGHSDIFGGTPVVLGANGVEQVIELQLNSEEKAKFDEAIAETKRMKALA
Calcium-dependent protein kinase 1 (Plasmodium falciparum (isolate 3D7)), sequence (P62344 whole entry, looked up): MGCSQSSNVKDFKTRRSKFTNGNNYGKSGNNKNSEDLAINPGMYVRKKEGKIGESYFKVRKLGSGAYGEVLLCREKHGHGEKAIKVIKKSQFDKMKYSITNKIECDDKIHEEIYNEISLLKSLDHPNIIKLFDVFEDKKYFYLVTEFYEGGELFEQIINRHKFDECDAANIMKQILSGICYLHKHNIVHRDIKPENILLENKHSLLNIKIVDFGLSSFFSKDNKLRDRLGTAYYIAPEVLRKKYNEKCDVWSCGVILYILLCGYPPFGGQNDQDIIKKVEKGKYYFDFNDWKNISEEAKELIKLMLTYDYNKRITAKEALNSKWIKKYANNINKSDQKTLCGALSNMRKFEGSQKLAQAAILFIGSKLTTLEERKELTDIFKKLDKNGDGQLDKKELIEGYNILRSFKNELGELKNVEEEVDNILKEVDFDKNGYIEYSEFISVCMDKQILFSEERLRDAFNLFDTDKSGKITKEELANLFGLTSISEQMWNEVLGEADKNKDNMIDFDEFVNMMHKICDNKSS

Row | SMILES | growth inhibition [1] | inhibition [2] [%] | inhibition [3] [%] | growth inhibition [4] | outcome [5] | outcome [6] | outcome [7] | outcome [8]
1 | O=C(/C=C/c1ccc(Cl)c(Cl)c1)N1CCC(CN2CCC(c3c[nH]c4ncccc34)CC2)CC1 | 20% | 38 | -1 | 84% (active) | inactive | inactive | inactive | inactive
2 | O=C(c1ccc(-c2ccc(Cl)cc2)o1)N1CCc2cc3nccc(N4CCN5CCC[C@H]5C4)c3cc21 | 86% (active) | 1 | -3 | 101% (active) | inactive | inactive | inactive | inactive
3 | COc1ccc(CNC2Cc3ccccc3C2)cc1-c1cccc(S(=O)(=O)NCCN2CCCC2)c1 | 61% (active) | 48 | -3 | 98% (active) | inactive | inactive | inactive | inactive
